The full list was thinned out, with hits kept by preference.
CBX7 inh: blocks human CBX7 binding to H3K27me3 peptide; AlphaScreen His6-CBX7 / biotin-H3K27me3 peptide binding; active compounds read low; AID 1224903; normalised signal (fraction of DMSO) (no concentration beside the values); actives 1.1% (n = 66,000); in the data active means normalised signal below about 0.5
Target sequence (O95931 whole entry, looked up): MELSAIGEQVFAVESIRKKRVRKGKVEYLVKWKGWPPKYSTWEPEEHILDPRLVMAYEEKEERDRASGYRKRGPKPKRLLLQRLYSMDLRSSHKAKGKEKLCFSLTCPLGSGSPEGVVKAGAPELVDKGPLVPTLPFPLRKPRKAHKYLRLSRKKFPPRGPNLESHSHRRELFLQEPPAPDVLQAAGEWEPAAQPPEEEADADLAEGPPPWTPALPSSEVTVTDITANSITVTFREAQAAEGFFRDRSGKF
* hit, by the source's call; ! = not active in a repeat.

SMILES	CBX7 inh
Cc1cc(N2CCC(C(N)=O)CC2)nc2cc(O)ccc12	1
CCC(=O)Nc1nc(C)c(-c2csc(Nc3cccc(C(=O)O)c3)n2)s1	0.97
COc1ccc(-c2c(C)nn3c(NCc4ccccn4)cc(C)nc23)cc1OC	0.39*
Cc1ccc(-c2csc(Nc3ccc(F)cc3)n2)cc1	0.94
CC1CCN(S(=O)(=O)c2ccc3c(c2)N(CC(=O)NCc2ccc(Cl)cc2)C(=O)CO3)CC1	1.1
COc1cc(CN2CCN(Cc3ccccc3Br)CC2)cc(OC)c1OC	1
CC(C)C[C@@H](C(=O)Nc1cc(F)ccc1F)N1Cc2ccccc2C1=O	1.2
O=C(NCc1ccccn1)c1ccc2c(c1)N(Cc1ccccc1F)C(=O)c1ccccc1S2(=O)=O	0.99
Cc1cccc(NC(=O)CSc2nccn2-c2ccccc2)c1C	0.77
O=C(CS(=O)(=O)c1nc(-c2ccccc2)cn1-c1ccc(Cl)cc1)Nc1ccccc1	0.86
CC(C)c1ccc(C(=O)Nc2ccc3oc(-c4ccncc4)nc3c2)cc1	1.1
COc1ccc(CNc2ccc3c(c2)ncn3C)c(OC)c1	0.96
COc1ccccc1-c1c(C)nn2c(N3CCCCC3C)cc(C)nc12 (stereo not drawn)	1.1
O=C(Nc1ccc2oc(-c3ccccc3Cl)nc2c1)c1ccc(F)cc1	1
COCCN(CCOC)S(=O)(=O)c1ccc(C(=O)Nc2nnc(C3CC3)o2)cc1	0.54
CCCCN(C)S(=O)(=O)c1ccc(C(=O)Nc2nnc(COC)o2)cc1	0.089*
CCN(CC)S(=O)(=O)c1ccc2c(c1)N(CC(=O)NC(C)CCc1ccccc1)C(=O)CO2 (stereo not drawn)	0.96
CC(=O)N(CCC(c1ccccc1)c1ccc2c(c1)OCO2)Cc1ccc(OC(C)C)cc1 (stereo not drawn)	0.97
CCCCNC(=O)CN1C(=O)COc2ccc(C(C)(C)C)cc21	0.93
CC1CCCCN1S(=O)(=O)c1ccc(C(=O)Nc2nnc(C3CC3)o2)cc1 (stereo not drawn)	0.00088*
O=C(c1cc(-c2ccccn2)nc2ccc(S(=O)(=O)N3CCOCC3)cc12)N1CCOCC1	1.2
CCN1CCN(c2oc(COc3ccc(Cl)cc3)nc2C#N)CC1	0.72
Cc1cc(Cl)ccc1OCCCC(=O)N1c2ccc(F)cc2CCC1C (stereo not drawn)	1
CC1CCN(C(=O)CSc2nnc(-c3ccc(F)cc3)o2)CC1	1.4
COc1ccc(Nc2ncc(C(=O)Nc3ccc(OC)c(Cl)c3)c3ccccc23)cc1	1
SMILES	CBX7 inh
COc1ccc(CC(=O)Nc2c3c(nn2-c2cccc(Cl)c2)CSC3)cc1	1
O=C1Nc2cc(Cl)ccc2Oc2cc([N+](=O)[O-])cc(Oc3ccccc3)c21	0.64
Cc1ccccc1NCC(O)Cn1c(C)c(C)c2ccccc21 (stereo not drawn)	0.81
CC(C)COc1ccc(C(=O)N(Cc2ccccc2)C2CCS(=O)(=O)C2)cc1 (stereo not drawn)	0.97
CCOC(=O)c1c(C)n(-c2ccc(C)cc2)c2ccc(OCC(O)CNc3ccc(Cl)cc3)cc12 (stereo not drawn)	0.95
O=C(Nc1ccccc1-c1nc2ccccc2s1)c1ccccc1	1
c1ccc2c(-c3nc(C4CCCCC4)no3)cc(-c3ccncc3)nc2c1	0.49*
Cc1cc(C)cc(NC(=O)c2sc3ncn(Cc4ccccc4F)c(=O)c3c2C)c1	1
CC(=O)Nc1ccc(Nc2nc(-c3sc(NC(C)=O)nc3C)cs2)cc1	0.92
O=S(=O)(c1ccccc1)c1nc(-c2ccc(Cl)cc2)oc1N1CCCCCC1	0.68
CC(C)(C)n1cnc2cc(NCc3cccc(Br)c3)ccc21	0.75
COc1ccc(S(=O)(=O)N(C)CCc2ccccn2)cc1	0.94
C=CCN(CC=C)S(=O)(=O)c1ccc(C(=O)Nc2sc3c(c2C(=O)OC)CCN(C)C3)cc1	1.1
O=C(Cn1cc(S(=O)(=O)c2ccc(F)cc2)c(=O)c2ccccc21)Nc1ccc2c(c1)OCCO2	1
CCN(CC)S(=O)(=O)c1ccc(C(=O)Nc2nnc(-c3cccs3)o2)cc1	0.73
COc1cc(S(=O)(=O)NCCc2c(C)[nH]c3ccc(C)cc23)c(C)cc1C	0.35*
CCOc1ccccc1C(=O)NCCc1cc2cc(C)c(C)cc2[nH]c1=O	0.96
Cc1cc(OCc2nc(-c3cccnc3)no2)ccc1Br	1.1
COc1ccc(-c2cc(C(=O)NC3CCCC3)no2)cc1	1.2
CCC1CCCCN1S(=O)(=O)c1ccc(C(=O)Nc2nnc(-c3ccccc3Cl)o2)cc1 (stereo not drawn)	0.055*
CCOC(=O)c1nnn(-c2nonc2N)c1CSc1cccc2cccnc12	0.99
Cc1ccc2nc(-c3c[nH]c4ccccc34)c(Nc3ccc4c(c3)OCO4)n2c1	0.92
O=C(Nc1nc(N2C(=O)c3ccccc3C2=O)n(-c2ccccc2)n1)c1ccc(F)cc1	0.09*
CCOC(=O)c1c(C)n(C)c2ccc(OCC(O)CNCCO)cc12 (stereo not drawn)	0.98
COCc1cc(=O)[nH]c(Nc2nc3ccccc3o2)n1	0.12*
SMILES	CBX7 inh
CCOc1ccc2nc(N3CCCC(C(=O)N4CCN(CC)CC4)C3)sc2c1 (stereo not drawn)	0.43*
Cc1ccc2nc(-c3ccncc3)c(NC3CCCC3)n2c1	1.1
Oc1ccc(-c2nc(-c3ccccc3)c(-c3ccccc3)[nH]2)cc1	0.42*!
COc1cccc(-n2c(-c3ccccc3F)nc3c(cnn3-c3ccc(C)cc3)c2=O)c1	0.6
COc1ccc(-c2n[nH]c(C)c2-c2ccc3c(c2)OCCCO3)c(O)c1	0.45*
Cc1cccc(C)c1Nc1c(-c2ccccn2)nc2ccc(Br)cn12	0.44*
CCOC(=O)c1sc(Nc2ccc(S(N)(=O)=O)cc2)nc1C	1
CCOc1ccccc1NC(=O)CSc1nccn1-c1cc(C)cc(C)c1	0.63
COCc1cc(CN2CCC(C)CC2)c(O)c2ncccc12	0.0039*
CN(Cc1ccccc1)S(=O)(=O)c1ccc(C(=O)Nc2nnc(C3CC3)o2)cc1	0.5
Clc1ccc(-c2csc(Nc3ccc(Br)cc3)n2)cc1Cl	0.46*!
Cc1ccc(C)c(N2CC(c3nc4ccccc4n3CCOc3ccccc3)CC2=O)c1 (stereo not drawn)	0.7
Cc1ccccc1CN1C(=O)c2ccccc2S(=O)c2ccc(C(=O)NCCCOC(C)C)cc21 (stereo not drawn)	1
O=C(O)c1c[nH]c2ccc(S(=O)(=O)NCCCN3CCCC3=O)cc2c1=O	0.5*
Cc1ccc(NC(=O)CCCN2C(=O)c3cccnc3C2=O)cc1F	1.2
CC1CCN(S(=O)(=O)c2ccc3ncn(CC(=O)Nc4ccc(F)cc4)c(=O)c3c2)CC1	1
Cc1ccccc1Nc1c(-c2ccccn2)nc2ccc(Cl)cn12	0.96
CCCCN(CC)S(=O)(=O)c1ccc(C(=O)Nc2nc(-c3ccccn3)cs2)cc1	0.48*
Clc1ccc2nc(-c3ccccn3)cc(-c3ccccc3)c2c1	1.1
O=C1CC(N2CCN(C(c3ccccc3)c3ccccc3)CC2)C(=O)N1c1ccc(Cl)cc1 (stereo not drawn)	0.82
CCCCC(C(=O)Nc1ccc(OC)cc1)N1C(=O)c2ccccc2C1=O (stereo not drawn)	1
Cc1ccccc1-c1nc(CS(=O)(=O)CC(=O)N2CCN(Cc3ccccc3)CC2)c(C)o1	0.69
CCCN(CCC)CCNS(=O)(=O)c1ccc2c(c1)CCN2C(C)=O	0.82
COc1ccc(CNC(=O)c2cc(-c3ccc(O)cc3)on2)cc1	1
Cc1ccc(Cl)cc1N1CCN(C(=O)c2csc3c2CCCCC3)CC1	1
O=C1CCCc2c1cc(C(=O)Nc1ccccc1)c(=O)n2-c1ccc(Cl)cc1	1

Source: PubChem
